Source: PubChem BioAssay (National Center for Advancing Translational Sciences (NCATS))
An excerpt weighted towards active compounds, which were near 19% of everything screened.
HT1080-NT tox = kills 2HG-producing HT-1080-NT fibrosarcoma cells | AID 686970 | Potency, µM (titrated, usually from 46.1 µM), without a hit: at the highest dose activity, negative = less viability, usual class: cytotoxic | 360,000 compounds, 1.6% hits | HT-1080-NT fibrosarcoma viability, CellTiter-Glo ATP luminescence, 48 h;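 further: NT is the 2HG producing partner of a matched IDH1 knockdown line; potency means the concentration at half of the fitted maximal effect; 0% = DMSO-treated cells and -100% = media-only wells without cells; nearly all actives have a fitted effect of over 55% in size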
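Toxicity toward the 2HG-producing NT line was scored as %Activity, normalised to DMSO and no-cell wells, from CellTiter-Glo luminescence after 48 hours' treatment.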
TDP1 cell noCPT = qHTS for Inhibitors of human tyrosyl-DNA phosphodiesterase 1 (TDP1): qHTS in cells in absence of CPT; 420,000 compounds, 15% hits; DT40 Tdp1-/- hTDP1 cells, no CPT, ATP luminescence, 48 h; Potency, µM (series often up to 46.2 µM), without a hit: top-dose activity change, negative = growth inhibition, usual class: inhibitors; further: potency means the concentration at half of the fitted maximal effect; nearly all actives have a fitted effect of over 55% in size
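Chicken DT40 Tdp1-/- cells complemented with human TDP1, screened without camptothecin (DMSO vehicle only), 400 cells/well. Compounds pin-transferred, cells incubated at 37 °C for at least 48 hr. Growth read as ATP-dependent luminescence (CellTiter-Glo, 30 min at RT).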
HT1080 IDH1KD tx = kills HT-1080 cells with IDH1 knockdown; AID 686971; 360,000 compounds, 2% hits; HT-1080 IDH1 knockdown viability, ATP luminescence, 48 h; Potency, µM (doses to about 46.1 µM), for the others: at the highest dose activity, negative = toxicity, usual class: cytotoxic;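 further: potency means the concentration at half of the fitted maximal effect; 0% = DMSO wells and -100% = cell-free medium wells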
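In this qHTS, HT-1080 cells depleted of IDH1 are exposed for 48 h at 37 °C to compound titrations. Toxicity is scored from CellTiter-Glo luminescence, with DMSO as full viability and medium alone as none.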
IL-1B inflam inh = blocks inflammasome-driven IL-1 beta release. activity change, % at 57.5 µM. THP-1 LPS/ATP IL-1B secretion, AlphaLISA, 16 h; hits give low values. 360,000 compounds, 4.7% hits. AID 743279; in the data active means activity change below about -50%; inconclusive means mostly about -30% to -49%
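THP-1 cells pretreated 1 hr with compounds (up to 57.5 uM final), then stimulated with LPS (250 ng/mL final) plus ATP (1.25 mM final); secreted IL-1B measured by AlphaLISA after 16 hr, decreased signal indicating inhibition.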
TDP1 cell CPT = growth inhibition of DT40 Tdp1-/-;hTDP1 cells with camptothecin (screen for TDP1 inhibitors). chicken DT40 Tdp1-/-;hTDP1 cells + 20 nM CPT, ATP luminescence, 48 h. Potency, µM (top dose mostly 46.2 µM), for inactives: top-dose activity change, negative = growth inhibition, usual class: inhibitors. 420,000 compounds, 12% hits. AID 686979; further: potency means the concentration at half of the fitted maximal effect; nearly all actives have a fitted effect of over 55% in size
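Cell growth measured by CellTiter-Glo luminescence after a minimum 48 h, 37 C compound exposure with 20 nM CPT in Tdp1-knockout DT40 cells stably expressing hTDP1, seeded 400/well; qHTS titration format.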
An asterisk follows results filed as active; i = inactive; ? = inconclusive; · = no result shown; [ ] = remark or other dose. Unless noted, the call rests on the fitted dose curve; in most records, active means well fitted curve in the direction sought with a large enough effect; inconclusive means small, poorly fitted or top-dose-only effect, or another doubt; inactive means no such curve, though single readings can be large; an effect the other way counts as inactive or inconclusive. Unless noted, on the % scale 0 is the no-effect control and ±100 the full control effect.

SMILES	HT1080-NT tox	TDP1 cell noCPT	HT1080 IDH1KD tx	IL-1B inflam inh	TDP1 cell CPT
COc1ccccc1NC(=S)N(Cc1ccco1)Cc1cc2cc(C)c(C)cc2[nH]c1=O	?	5.2µM*	7.3µM*	-54*	4.1µM*
O=C(NC1CC1)C1CCN(c2nc3ccccc3s2)CC1	-4%	9%	-2%	13	-17%
CC(C)CCn1c(=O)c2sccc2n2c(CCCC(=O)N3CCN(c4ccccn4)CC3)nnc12	-8%	-27%	1%	-27	?
CCOC(=O)CSc1nc(-c2ccc(C)cc2C)cc(-c2ccccc2)c1C#N	·	2%	·	·	4%
Cc1cccc(OCCOCCSc2ncccn2)c1	-1%	-30%	-2%	24	-10%
CC(C)N(Cc1c(O)ccc2c(=O)c(-c3ccc(Cl)cc3)coc12)C(C)C	?	8.2µM*	?	-4	2.1µM*
COc1ccc([N+](=O)[O-])cc1NC(=O)c1ccc(-n2nc(C)cc2C)cc1	-9%	-28%	-10%	-8	8%
Cc1ncc(CO)c(/C=N/NC(=S)Nc2ccc(F)cc2)c1O	-29%	10µM*	?	50	16µM*
CCN(CC)C(=O)c1ccc2c(c1)N(Cc1ccccc1F)C(=O)c1ccccc1S2=O (configuration not stated)	·	-15%	·	·	-22%
Cc1ccc(C)c(NC(=S)N2CCN(c3cccc(C(F)(F)F)c3)CC2)c1	-3%	-29%	-4%	15	?
COc1cc(SC#N)ccc1N=Cc1c(C)[nH]n(-c2cccc3ccccc23)c1=O	1%	10µM*	13%	-76*	10µM*
CCC(C)[C@H](N)C(=O)N[C@H]1CCC2C3CC=C4C[C@@H](O)CC[C@]4(C)C3CC[C@@]21C (some centres not stated)	?	?	?	-111*	?
C=Cc1ccc(CN2C(=O)N(c3cccc(Cl)c3)S(=O)(=O)c3ccccc32)cc1	·	?	·	·	12µM*
CC(=O)c1cccc(CN2CCCC(C(=O)Nc3cccc(-n4cccn4)c3)C2)c1 (configuration not stated)	-14%	23µM*	-2%	i	?
COc1ccc(S(=O)(=O)CCC(=O)N2CCN(c3ccc(C(C)=O)cc3)CC2)cc1	5%	15µM*	-9%	0	?
Nn1c(SCC(=O)Nc2ccc3c(c2)OCO3)nnc1-c1cccc(Cl)c1	-15%	-17%	-18%	-4	-22%
COc1cc2c(cc1OC)CN(CC(=O)Nc1ccc(C)cc1)CC2	-2%[9.24 µM]	-23%	5%	0	-29%
COc1ccc(CNC(=O)CSCc2cnn(-c3ccccc3)c2-n2cccc2)cc1	0%	23µM*	1%	-22	-25%
CCN(CC)CCCNC(=O)c1nn2c(C(F)(F)F)cc(-c3ccccc3)nc2c1Cl	10%	?	8%	?	?
O=C1c2cccc3cccc(c23)C(c2nc3ccccc3[nH]2)N1C1CC1 (configuration not stated)	-3%	-27%	1%	-15	-12%
CCOC(=O)C1=C(N)Oc2cc(O)ccc2C1c1ccc([N+](=O)[O-])cc1 (configuration not stated)	?	-17%	?	-70*	0%
COc1ccc(/C=C2/N=C3CCCCCN3C2=O)cc1OC	9%	29µM*	7%	-4	?
COc1ccc(CNc2nc3c(c(=O)n(Cc4ccc(Cl)cc4)c(=O)n3C)n2C)cc1	?	23µM*	-30%	?	18µM*
CCOC(=O)c1cc(-c2ccc(OC(F)F)cc2)nc2c1c(=O)[nH]c(=O)n2C	2%	-13%	12%	14	-21%
CCOc1ccc(CSC(=N)N)cc1[N+](=O)[O-]	?	?	?	-97*	23µM*
SMILES	HT1080-NT tox	TDP1 cell noCPT	HT1080 IDH1KD tx	IL-1B inflam inh	TDP1 cell CPT
CC(=O)NC(c1ccc(F)c(F)c1)c1nc(-c2cccc(C(C)C)c2)cs1 (configuration not stated)	-27%	23µM*	?	?	16µM*
Cc1ccc(SCc2nc(-c3ccc(C(=O)Nc4cc(C)ccc4C)cc3)oc2C)cc1	·	8.2µM*	·	·	8.2µM*
COc1ccc(/C=C2\SC(=O)N(CC(=O)NN3CCN(C)CC3)C2=O)cc1OC	-4%	-21%	-6%	-26	29%
O=C(Cn1cnnn1)N[C@@H]1C(=O)N2C(C(=O)O)=C(CSc3nncs3)CS[C@H]12	·	0%	·	·	19%
CCc1cccc(CC)c1NC(=O)CCS(=O)(=O)c1ccc(Br)s1	·	-1%	·	·	0%
Cc1ccc(C)c(NC(=O)CSc2ncc3c(n2)-c2ccc(Cl)cc2N(C)S3(=O)=O)c1	·	18µM*	·	·	?
COc1ccc(OCC(=O)Nc2ccccc2N2CCN(C)CC2)cc1	-8%	-22%	-2%	-19	-12%
COc1ccc(C(=O)N2CCC(C(=O)Nc3ccc(OC)c(OC)c3)CC2)cc1	-3%	-22%	5%	-11	-2%
O=C(Nc1ccc(F)cc1)c1cccc2ccccc12	2%	?	1%	15	-27%
COCCCNC(=O)CN1C(=O)/C(=C/c2ccccc2)Sc2ccccc21	?	15µM*	3%	-15	?
Cc1cc(=S)c2cccc(C)c2[nH]1	0%	?	-3%	10	?
O=C(NCCCN1CCOCC1)c1ccc2c(c1)N(Cc1c(F)cccc1Cl)C(=O)c1ccccc1S2	-6%	?	0%	-52*	?
O=C(CSCc1cnn(-c2ccccc2)c1-n1cccc1)NCC1CCCO1 (configuration not stated)	6%	?	4%	-5	?
O=C(Nc1nccs1)c1ccc(CSc2nnnn2-c2ccccc2)cc1	?	-59%	?	?	13µM*
